The values below come from PubChem BioAssay (NCI).

About 83,000 compounds went through this panel and 20% of them were active in at least one assay; those are over-represented in the sample as a whole.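 Method: cells in 96-well plates; compound added at one concentration; 48 h incubation; percent growth measured; values under 10 scored active.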 Activity calls are given as the source filed them.

The subject of the test is LOX IMVI melanoma. Put plainly: NCI-60 one-dose screen, 48 h (100 = growth as untreated, 0 = no growth, -100 = all killed). The note with it: 10 µM. On the procedure: Growth inhibition of the LOX IMVI human tumor cell line is measured as a screen for anti-cancer activity. Cells are grown in 96 well plates and exposed to the test compound for 48 hours. Compounds are tested at a single concentration, which is 10^-5 M for most compounds. The reported endpoint is percent growth (GI% or GIPRCNT), where numbers from 0 - 100% represent growth inhibition, and numbers from -100% - 0 represent cell death. For example, a value of 40 represents 60% growth inhibition. A value of 0 means no net growth occurred over the course of the experiment. A value of -40 indicates 40% of cells at the beginning of the experiment died by the end of the experiment. A value of -100 means all cells are dead at the end of the experiment.
NCI-60 Human Tumor Cell Lines Screen was performed using the standard one-dose NCI protocol, which is described in more detail at https://dtp.cancer.gov/discovery_development/nci-60/default.htm.
Compounds with GIPRCNT values below 10 were considered active. Activity score was based on GIPRCNT using the following formula: […]
Score is 0 for GIPRCNT values of 100 or above, 50 for GIPRCNT values of 0, and 100 for GIPRCNT values of -100.
With `COc1ccc2[nH]cc(-c3nc(N)nnc3-c3cn(C)c4ncc(Br)cc34)c2c1`, the growth is 20% (inactive).
Regarding `COc1ccc(OC)c(-n2cc(C#N)c(N)c2C(=O)c2ccc(Cl)cc2Cl)c1`, the growth was 48.2% (inactive).
Regarding `O=C(CC(=O)Nc1ccc(Oc2ncnc3scc(Nc4n[nH]c(=S)s4)c23)cc1)Nc1ccc(Br)cc1`, the growth was 66.2% (inactive).
Take `O=C(CN1CCN(c2ncnc3c2cnn3-c2ccccc2)CC1)Nc1ccc(Br)cc1`: the growth was 81.8% (inactive).
With `O=C(c1ccccc1)c1ccc2nc(-c3ccccc3Br)[nH]c2c1`, the growth is -94.6% (active).
On to `Cc1ccc(S(=O)(=O)N2CCN(S(=O)(=O)c3oc(-c4ccccc4)nc3C#N)CC2)cc1`, for which the growth is 8.41% (active).
On to `Cn1cc(-c2cc(N)n3nc(-c4cn(C)c5ccccc45)cc3n2)c2cc(F)ccc21`, for which the growth is -86.2% (active).
Take `O=C(Nc1ccc(OCc2ccc(Cl)cc2)cc1)Nc1ccc(Cl)c(C(F)(F)F)c1`: the growth was -72.5% (active).
Regarding `Cn1cc(-c2nnc(N)nc2-c2c[nH]c3ccc(F)cc23)c2cc(Br)cnc21`, the growth was 47% (inactive).
Take `C#C[C@]1(O)CC[C@H]2[C@@H]3CC=C4c5sc(Nc6cc(C)cc(C)n6)nc5CC[C@]4(C)[C@H]3CC[C@@]21C`: the growth is -96% (active).
Regarding `COc1cc(C2CC(c3ccccc3)=Nc3c(N)nc(N)nc3N2)ccc1Oc1nc(NCCO)nc(N2CCOCC2)n1` (stereo not given), the growth is 107% (inactive).
Consider `COc1ccccc1-n1cc(C#N)c(N)c1C(=O)c1ccc(Cl)cc1Cl`, for which the growth was 39.5% (inactive).
As for `Cn1cc(-c2cc3nc(-c4c[nH]c5ccccc45)cc(N)n3n2)c2cc(Cl)ccc21`, the growth is -91.6% (active).
Regarding `Cc1cc(N=C2NC(=O)S/C2=C\c2ccc(F)cc2)n[nH]1`, the growth was -59.8% (active).
As for `O=C(Nc1ccc(OCc2ccc(F)cc2)cc1)Nc1ccc(Cl)c(C(F)(F)F)c1`, the growth was -47.4% (active).
For `O=C(CC(=O)Nc1ccc(Oc2ncnc3scc(Nc4n[nH]c(=S)s4)c23)cc1)Nc1ccc(Cl)cc1`, the growth is 69% (inactive).
`COc1ccc(C2c3sc4ccc(C)cc4c3Oc3nc(N)nc(N)c32)cc1` (stereo not given): the growth was 80.8% (inactive).
In the case of `CCOC(=O)C1=C(N)N(c2ccc(C)cc2)C2=C(C(=O)CC(C)(C)C2)C1c1ccccc1Br` (stereo not given), the growth is 88.8% (inactive).
Next, `O=C(Nc1ccc(OCC(=O)c2ccc(Cl)cc2)cc1)Nc1ccc(Cl)c(C(F)(F)F)c1`: -37.8% (active).
With `O=C1NC(=S)S/C1=C\c1cn(-c2ccccc2)nc1-c1ccc([N+](=O)[O-])cc1`, the growth is 29.1% (inactive).
`COc1cc2oc(-c3cccc(C(=O)Nc4ccc(Cl)cc4)c3)cc(=O)c2c(OCCNC(=O)[C@@H](N)CO)c1OC`: the growth was -79.1% (active).
With `C#C[C@]1(O)CC[C@H]2[C@@H]3CC=C4c5sc(Nc6ccc(N(C)C)cc6)nc5CC[C@]4(C)[C@H]3CC[C@@]21C` the figure was -80.3% (active).
With `Fc1ccc(-c2csc(Nc3cccc(Nc4nc(-c5ccc(F)cc5)cs4)c3)n2)cc1`, the growth is 39.3% (inactive).
On to `Cc1cc(N=C2NC(=O)/C(=C/c3cc(C(C)(C)C)c(O)c(C(C)(C)C)c3)S2)n[nH]1`, for which the growth is 1.11% (active).
With `Cn1cc(-c2nnc(N)nc2-c2c[nH]c3ccccc23)c2cc(Br)cnc21`, the growth was -75.6% (active).
With `COc1cc2oc(-c3cccc(C(=O)Nc4ccc(Cl)cc4)c3)cc(=O)c2c(OCCN)c1OC` the figure was -84.3% (active); with `C#CCOc1cc(N(CC)CC)ccc1C(C(=O)NC(C)(C)C)N(C(=O)C1CCc2cc(F)ccc2O1)c1ccc(F)cc1F` (stereo not given), -5.11% (active).
With `COc1cccc(C(=O)CSc2nc(-c3ccc(OCc4ccccc4)c(OC)c3)c(C#N)c(=O)[nH]2)c1`, the growth was 85.7% (inactive).
On to `Cn1cc(-c2nc(N)nnc2-c2c[nH]c3ccccc23)c2cc(Br)cnc21`, for which the growth was 15.6% (inactive).
`COc1ccc(C(=O)COc2ccc(NC(=O)Nc3ccccc3)cc2)cc1`: the growth was 58.9% (inactive).
With `CCn1c(SCC(=O)Nc2ccc(-c3nc4ccccc4[nH]3)cc2)nc2ccccc2c1=O` the figure was -63% (active); with `Cn1cc(/C=C(/SS/C(=C/c2cn(C)c3cccc(C(=O)O)c23)C(=O)O)C(=O)O)c2c(C(=O)O)cccc21`, 48.9% (inactive); with `O=C(Nc1ccc(Oc2ncnc3scc(Nc4n[nH]c(=S)s4)c23)cc1)C1(C(=O)Nc2cccc(C(F)(F)F)c2)CC1`, 30.4% (inactive).
Regarding `C#C[C@]1(O)CC[C@H]2[C@@H]3CC=C4c5sc(Nc6ccc(C(F)(F)F)cn6)nc5CC[C@]4(C)[C@H]3CC[C@@]21C`, the growth was -98.5% (active).
With `Cc1ccc(COc2ccc(NC(=O)Nc3ccc(Cl)c(C(F)(F)F)c3)cc2)cc1` the figure was 15.6% (inactive).
With `O=[N+]([O-])c1cccc(-c2nnc3c(/C=C/c4ccccc4O)nc4ccccc4n23)c1` the figure was 56.1% (inactive); with `Cc1ccc2c(c1)C(=O)/C(=C/c1ccc([N+](=O)[O-])cc1)S2`, 105% (inactive).
Regarding `O=C(O)CCN1C(=O)/C(=C/C=C/c2ccc([N+](=O)[O-])o2)SC1=S`, the growth was -100% (active).
Turning to `CC1(C)CC[C@]2(C(=O)O)CC[C@]3(C)C(=CCC4[C@@]5(C)C[C@@H](O)[C@@H]6OC(c7cccc(F)c7)OC[C@@]6(C)C5CC[C@]43C)C2C1` (stereo not given in full), the growth is 27.6% (inactive).
For `COc1ccc(C2c3sc4ccc(C)cc4c3Oc3nc[nH]c(=O)c32)cc1` (stereo not given), the growth is 92.5% (inactive).
